# An excerpt weighted towards active compounds, which were near 2.1% of everything screened.
# Abeta yeast res = A-beta toxicity reversal in yeast | AID 1347071 | Potency, µM (top dose mostly 46.1 µM), actives largely listed as activators | 410,000 tested, 0.063% active | yeast expressing A-beta42, growth rescue, OD600, 48 h; response scale: 0% DMSO, 100% iron-clioquinol control; note: nearly all actives have a fitted effect of over 55% in size
#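 Yeast growth medium received pinned compounds, then yeast cells expressing toxic A-beta were added; plates incubated at 30 C for 48 hr. Growth read as absorbance at 600 nm, normalized to DMSO and equimolar FeCl3 plus clioquinol controls.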
# FUS yeast rescue = suppressors of FUS proteinopathy in yeast. 390,000 tested, 0.24% active. AID 1347120. Potency, µM (titrated, usually from 76.6 µM), usual class: activators. S. cerevisiae FUS-expressing, growth rescue, OD600, 24 h; note: nearly all actives have a fitted effect of over 55% in size
#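 Steps: raffinose overnight preculture; dilution to OD 0.005 in 2% galactose minimal medium; compound addition (concentration series); 24hr at 30C, 99% humidity; absorbance read at 600 nm.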
# TDP43 rescue = inhibitors of TDP-43 toxicity in yeast; TDP-43 expressing yeast growth rescue, BacTiter-Glo, 24 h; Potency, µM (highest dose often 46.1 µM), most hits filed as activators; 410,000 tested, 1.8% active; AID 652104; note: nearly all actives have a fitted effect of over 50% in size
#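 Yeast expressing TDP-43 (pregrown in raffinose, seeded at OD600=0.02 in galactose medium) exposed to compounds 24 hr at 30 deg C. Growth read by BacTiter-Glo luminescence; rescue of toxicity appears as increased signal.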
# aSyn rescue = inhibitors of alpha-synuclein toxicity in yeast. 370,000 tested, 0.14% active. AID 652106. Potency, µM (top dose mostly 46.1 µM), usual class: activators. Yeast expressing alpha-synuclein, growth rescue, BacTiter-Glo, 24 h; note: nearly all actives have a fitted effect of over 65% in size
#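 Readout is rescue of growth in alpha-synuclein-expressing yeast, so inhibitors of toxicity appear as activators. Growth after 24 hr at 30 deg C in galactose medium is quantified by luminescence.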
# Hits are given with their value; . = inactive; ? = inconclusive; / = no result shown. Calls come from the whole dose curve; as a rule, active = well fitted curve in the direction sought with a large enough effect; inconclusive = small, poorly fitted or top-dose-only effect, or another doubt; inactive = no such curve, though single readings can be large; an effect the other way counts as inactive or inconclusive.
SMILES,Abeta yeast res,FUS yeast rescue,TDP43 rescue,aSyn rescue
O=C(OC12CCCN(C1)/C(=C/c1ccncc1)C2)c1ccco1 (stereo unspecified),/,.,/,/
S=C(N/N=C/c1ccccc1)N1CCOCC1,?,/,22.4µM,.
O=C(c1ccccc1)N1CCc2cc(CNS(=O)(=O)c3ccccc3Cl)ccc21,.,.,.,/
O=C(Nc1ccc(Cl)cn1)C1C(c2ccccc2)C1(Cl)Cl (stereo unspecified),.,.,12.6µM,.
COC(=O)C1=NN(C(=O)c2ccc(Cl)cc2)C(O)(c2ccccc2)C1 (stereo unspecified),.,.,.,20µM
Nc1ccc2nc(SCc3ccccc3F)sc2c1,.,.,13µM,.
CC[C@H](CCCCCCCn1ccc2ccccc21)CCC(=O)N(c1ccccc1)c1ccccc1,/,.,/,/
CCOc1ccc(NC(=O)N2CCN(S(=O)(=O)c3ccc4c(ccn4C)c3)CC2)cc1,.,39.8µM,.,.
O=[N+]([O-])c1ccc(OCc2cnc(Cl)s2)c([N+](=O)[O-])c1,.,.,11.2µM,.
O=C1CN(C(=O)c2ccc(S(=O)(=O)N3CCCC3)cc2)C(c2ccccc2)c2cc(Cl)ccc2N1 (stereo unspecified),.,?,.,/
Cc1ccc(CSCC(=O)N2CCN(c3cc(Cl)ccc3C)CC2)cc1,.,.,18µM,/
COc1cc(-c2coc3c(C(=O)NCc4cccc(Cl)c4)cccc23)ccc1O,.,?,?,?
COC(=O)c1ccc(CSc2nnc(Nc3ccccc3OC)s2)o1,.,.,17.8µM,.
Cc1ccc(NC(=S)NC(=O)C2CCCC2)cc1C,8.91µM,.,.,.
Cc1[nH]n(-c2ccccc2)c(=O)c1/C=N/NC(=O)c1ccccc1F,10µM,.,?,.
COc1ccc(NC(=O)c2c(NC(=O)COc3ccc(Cl)cc3)sc3c2CCCCC3)cc1,.,.,8.91µM,/
CCCC[C@@H]1CNC(=S)N1CCc1cccc2ccccc12,?,.,35µM,.
Oc1cccc(C=NN=C2c3ccccc3-c3ccccc32)c1,.,/,28.2µM,.
Cc1nnc(N2CCN(C(=O)Nc3cc(F)ccc3F)CC2)c2nn(-c3ccc(Cl)cc3)c(C)c12,.,.,.,/
COc1ccc(Cl)cc1NC(=O)CN(c1cccc(C)c1C)S(=O)(=O)c1ccccc1,.,22µM,.,/
COc1ccc(N=Nc2nc3ccc(Br)cc3n2C)cc1,.,.,12.6µM,.
CCOC(=O)c1ccc(NC(=O)CC2C(=O)N(c3cccc(OC)c3)C(=O)N2Cc2cccnc2)cc1 (stereo unspecified),.,.,.,/
OC(Cc1ccc2ccccc2n1)c1ccccc1 (stereo unspecified),/,/,/,.
COc1cc(Nc2nc(SCc3ccc(Cl)cc3)nc3ccccc23)cc(OC)c1,.,.,?,/
COc1cccc(-n2ccnc2SCC(=O)Nc2cccc(C)c2C)c1,.,.,16µM,.
SMILES,Abeta yeast res,FUS yeast rescue,TDP43 rescue,aSyn rescue
COc1ccccc1CNc1cc(C)nc2nc(-c3ccc(C)cc3)nn12,.,.,.,.
O=[N+]([O-])c1ccc(/C=N/NC(=S)Nc2ccccc2F)o1,.,.,12.6µM,.
Cc1cc2n(n1)C(c1c[nH]c3ccccc13)Nc1ccccc1-2 (stereo unspecified),.,/,7.9µM,.
Cc1ccc(C2C(=O)N(C3CCCCCC3)CC(=O)N2CCC2=CCCCC2)cc1 (stereo unspecified),.,.,.,/
CCOC(=O)C1CCN(C(=O)Cn2ncc3c4ccccc4n(Cc4ccccc4)c3c2=O)CC1,?,?,.,/
COc1ccc(CNC(=S)OC2CCC23CCC(c2ccccc2)CC3)cc1 (stereo unspecified),/,.,/,/
O=C(Nc1ccccc1)N1CCC(c2ccccc2)C1 (stereo unspecified),.,.,.,.
CC[N+](CC)(CC)c1ccc(/C=C/c2ccc3ccccc3n2)cc1,/,/,/,.
CCCCNC(=O)C1(C(=O)c2ccc(OC)cc2)CC(c2ccccc2C(F)(F)F)=NO1 (stereo unspecified),/,.,/,/
O=C(Cc1ccc(OCc2ccccn2)cc1)NO,/,/,/,.
CN(c1c2c(nc3ncnn13)CCCC2)C1CCCCC1,/,.,/,/
COc1cc(OC)cc(-c2sc3ccc(OC)cc3c2C#CCCO)c1,.,?,.,.

# Screening results from PubChem BioAssay.
